PubChem BioAssay (NCI)
Compounds without any hit were thinned out: in the full panel of roughly 83,000, 20% have a hit.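 Method: cells in 96-well plates; compound added at one concentration; 48 h incubation; percent growth measured; values under 10 scored active.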 Values without a mark were called inactive. The source made the active and inactive calls.

What was measured:
Test in all cases: NCI-60 one-dose screen, 48 h (100 = growth as untreated, 0 = no growth, -100 = all killed)
Settings in all cases: 10 µM unless noted
NCI-H23 lung = test system: NCI-H23 lung
NCI-H226 lung = test system: NCI-H226 lung
HOP-62 NSCLC = test system: HOP-62 NSCLC
NCI-H460 lung = test system: NCI-H460 lung
HOP-92 NSCLC = test system: HOP-92 NSCLC
NCI-H522 lung = test system: NCI-H522 lung
A549/ATCC NSCLC = test system: A549/ATCC NSCLC
786-0 renal = test system: 786-0 renal
COLO 205 colon = test system: COLO 205 colon
NCI-H322M lung = test system: NCI-H322M lung

Structure (SMILES)	growth (NCI-H23 lung)	growth (NCI-H226 lung)	growth (HOP-62 NSCLC)	growth (NCI-H460 lung)	growth (HOP-92 NSCLC)	growth (NCI-H522 lung)	growth (A549/ATCC NSCLC)	growth (786-0 renal)	growth (COLO 205 colon)	growth (NCI-H322M lung) [%]
O=C1CC23OC4ON=C(Br)C4C2C(O)c2ccccc2N13 (centres undefined)	87.9%	97.7%	106%	106%	107%	79.6%	103%	101%	125%	–
Nc1cccc(C(=O)Nc2ccc3c(O)c(N=Nc4ccc(N=Nc5ccc(S(=O)(=O)O)cc5)cc4)c(S(=O)(=O)O)cc3c2)c1	104%	109%	96%	106%	97.7%	84.5%	97.5%	98.1%	121%	–
COc1ccc(Cc2nc(C#N)c(N3CCN(c4ccc(F)cc4)CC3)o2)cc1	86.3%	74.1%	95.8%	104%	88.2%	73.6%	92.1%	91.1%	103%	–
CN(C)c1ccc(-c2ccc3[nH]c(=O)nc(-c4ccc(F)cc4)c3c2)cn1	56.2%	68.3%	48.2%	21.6%	56.1%	14.9%	39.6%	30.4%	39.6%	–
Cc1cc(NC(=O)CNc2nc(Oc3ccc(F)cc3)nc(-c3ccc(F)cc3)n2)ccc1Cl	98.1%	98.9%	94.5%	99.3%	97.7%	85.7%	87.1%	99.5%	112%	–
COc1ccc(NC(=O)c2sc3nc(C)c(C(C)=O)cc3c2N)cc1	98.1%	95.9%	99.1%	96%	94.6%	75.2%	84%	91.4%	103%	–
COc1cc(-c2csc(NC(=O)Nc3ccc(C(F)(F)F)cc3)n2)cc(OC)c1OC	2.62% (active)	0.0527% (active)	9.05% (active)	–	-24.5% (active)	-25% (active)	5.16% (active)	-10% (active)	-44.4% (active)	–
C[C@H](Oc1cc(-c2cnn(C3CCNCC3)c2)cnc1N)c1c(Cl)ccc(F)c1Cl	–	109%	66.5%	57.9%	41.1%	73.1%	72%	49.2%	46.3%	75.2
Nc1c(C(=O)c2ccccc2)sc2nc(-c3cc4ccccc4o3)cc(-c3ccc(Cl)cc3)c12	89.9%	112%	102%	103%	-6.31% (active)	84.7%	106%	107%	99.4%	–
N#Cc1ccc(N2Cc3cc(Cl)ccc3OC3=C2C(=O)N(Cc2ccc(F)cc2)C3=O)cc1	3.56% (active)	92.6%	52%	23.6%	-64.1% (active)	-63.2% (active)	68.5%	-90.5% (active)	-73.5% (active)	–
C=C(C)[C@@H]1CC[C@]2(C(=O)O)CC[C@]3(C)[C@H](CC[C@@H]4[C@@]5(C)C[C@@H](CC#Cc6ccccc6)C(=O)C(C)(C)[C@@H]5CC[C@]43C)[C@@H]12	25.2%	28.5%	–	24.1%	48.2%	11.6%	25.3%	35.3%	20.8%	–
CC(=O)Nc1ccc2c(c1)Cc1cc(F)ccc1-2	90.8%	99.2%	84.8%	106%	93.4%	73.7%	92.5%	98%	124%	–
Cc1cccc(C)c1Nc1nnc(-c2ccc(F)cc2)o1	92.4%	96.1%	107%	104%	95.5%	112%	104%	112%	100%	–
O=C(/C(=C/c1ccc([N+](=O)[O-])cc1)SCc1ccccc1)c1ccc(Cl)cc1	70.9%	68.4%	80.3%	87.4%	71.1%	41.4%	82.7%	86.9%	70.3%	–
COc1ccccc1C(=O)/C=C/c1cc2cccc(OC)c2[nH]c1=O	-16.4% (active)	-22.1% (active)	-8.85% (active)	-27.5% (active)	10.6%	-72.7% (active)	21.4%	9.27% (active)	-49.7% (active)	–
CC(=O)OCC1OC(OC2C(COC(C)=O)OC(OCCC[S-])C(OC(C)=O)C2OC(C)=O)C(OC(C)=O)C(OC(C)=O)C1OC(C)=O.[Au+].c1ccc(CN2[CH-]N(Cc3ccccc3)C(c3ccccc3)=C2c2ccccc2)cc1 (centres undefined)	12.1%	25.3%	31.8%	15%	-11.4% (active)	-30.8% (active)	23.2%	9.05% (active)	-37.4% (active)	–
C=C1C(=O)O[C@H]2[C@H]1CC/C(C=Nc1c(N)cc(C(F)(F)F)cc1Br)=C\CC[C@@]1(C)O[C@@H]21	30%	38.3%	–	26.7%	-15.5% (active)	-68% (active)	58%	-41.8% (active)	-52.1% (active)	–
Nc1ccc(C2=NN(C(=O)c3cc(-c4ccc(Cl)cc4)nc4ccccc34)C(c3ccc(Cl)cc3)C2)cc1 (centres undefined)	50%	60.1%	28.8%	17.2%	60.3%	15.4%	43.8%	25.6%	22.6%	–
CC1CCCN(CCCCCOc2ccc3oc4ccc(Cl)cc4c(=O)c3c2)C1 (centres undefined)	78.6%	104%	85.7%	–	88.8%	71.1%	76.1%	68.2%	57.5%	–
NS(=O)(=O)c1ccc(-n2ncc(NC(=O)Nc3ccc(S(=O)(=O)Nc4nccs4)cc3)c2-c2ccccc2)cc1	106%	104%	94.4%	108%	106%	98.4%	98.5%	95.6%	108%	–
Cc1cnc(SCc2ccc(Cl)cc2Cl)nc1Nc1ccc(Cl)c(Cl)c1	92.8%	101%	93.4%	92.2%	76%	66.7%	78.2%	92.3%	117%	–
COc1ccccc1-c1ccc2nc(NC(=O)Nc3cc(C(F)(F)F)cc(C(F)(F)F)c3)sc2c1	6.38% (active)	16.9%	–	-4.9% (active)	-8.46% (active)	-2.89% (active)	12.7%	8.85% (active)	-84.8% (active)	–
CCOCc1nc2ccccc2c(=O)[nH]1	94.7%	91.7%	102%	101%	102%	91.3%	100%	103%	108%	–
COC(=O)c1oc2c(C(=O)/C=C/c3ccc(OC)cc3)c(OCCCN3CCCCC3)ccc2c1C	22.1%	89.4%	1.98% (active)	4.2% (active)	-38.8% (active)	1.11% (active)	-3.52% (active)	1.16% (active)	29.2%	–
O=C(N/N=C/C[C@@H]1[C@@H](/C=C/[C@@H](O)COc2cccc(Cl)c2)[C@H](O)C[C@@H]1O)c1ccncc1	98.2%	89.3%	79.4%	102%	93.7%	69.9%	89%	105%	113%	–
CCCCN(CCCC)CC(CN(CC)CC)OC(=O)Nc1ccccc1 (centres undefined)	72.2%	103%	75.4%	105%	75%	74.7%	92.9%	83%	79.6%	–
